Calls of active or inactive are those of the source.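 Rule for the calls, unless noted: active = visually confirmed hit in the image check and inhibition above 20%; inconclusive = visually confirmed hit but inhibition not above 20%; inactive = no visual hit in the image check.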
Tested on: not listed separately
Experiment: endothelial E-selectin expression blockers – imaging, HUVEC, immunofluorescence, MLSMR starter and 10KST1 sets, primary screen (AID 487);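 for inhibition: signal is fraction of cell area covered by stained E-selectin grains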;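 for nuclei count: 100% = median nuclei count of all wells on the same plate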
Details: HUVEC TNFalpha-induced E-selectin immunofluorescence imaging, at 2 µM; inhibition: stronger effect = higher value; nuclei count: measured here: cell number, toxicity

For `CCOc1ccc2nc(SCc3ccc(C(=O)OC)o3)[nH]c2c1`, which nuclei count is on record?
Its nuclei count is 112%.

What about the inhibition of the same compound?
The inhibition was -39.4% (inactive).

Which results are given for `Cc1cc(C)nc(SCC(=O)Nc2ncc3c(n2)CCCC3=O)n1`?
inhibition: -9.1% (inactive); nuclei count: 85.2%

Which nuclei count does the source give for `O=C(Cn1cc2c(n1)CCCC2)NCCc1ccccc1` here?
Its nuclei count is 118%.

And the inhibition?
The inhibition was -47.8% (inactive).

What does the source list for `COc1ccc(-c2nnc(SCC(=O)Nc3sc4c(c3C#N)CCC4)n2CC2CCCO2)cc1` (stereo not given)?
nuclei count: 131%; inhibition: -171% (inactive)

With `O=C1c2ccccc2S(=O)(=O)N1Cc1nnc(-c2ccccc2Br)o1` as the compound, how does the nuclei count read?
The nuclei count was 99.5%.

What about the inhibition of the same compound?
The inhibition was 51.8% (active).

What does the source list for `O=C(CCc1ccccc1)Nc1ccncc1`?
inhibition: -273% (inactive); nuclei count: 118%

For `CCCc1nnc(NC(=O)CCC(=O)N2CCN(CCOc3ccc(C)cc3)CC2)s1`, which inhibition is on record?
Its inhibition is -2.3% (inactive).

And the nuclei count?
The nuclei count was 81.8%.

With `O=C(/C=C1\NC2(CCCC2)Cc2ccccc21)N1CCOCC1` as the compound, how does the inhibition read?
The inhibition was -93.5% (inactive).

What about the nuclei count of the same compound?
The nuclei count was 134%.

With `Cn1cnc(S(=O)(=O)NCc2cccs2)c1` as the compound, how does the nuclei count read?
Its nuclei count is 132%.

And the inhibition?
The inhibition was -43.8% (inactive).

With `CCOC(=O)c1oc2cccc(OC(C)=O)c2c1C` as the compound, how does the inhibition read?
The inhibition was 24.5% (inactive).

What about the nuclei count of the same compound?
Its nuclei count is 85.9%.

With `CCC(C)(C)NC(=O)CN(Cc1ccc2c(c1)OCO2)C(=O)CCC(=O)Nc1ccccn1` as the compound, how does the inhibition read?
The inhibition was -59.2% (inactive).

And the nuclei count?
Its nuclei count is 114%.

Which nuclei count does the source give for `Cc1ccc(C(=O)NC(Cc2c[nH]c3ccccc23)C(=O)O)o1` (stereo not given) here?
Its nuclei count is 120%.

What about the inhibition of the same compound?
The inhibition was -25% (inactive).

With `Nc1cc(CN2C(=O)c3ccccc3C2=O)cc(Cl)c1O` as the compound, how does the inhibition read?
Its inhibition is -74.6% (inactive).

What about the nuclei count of the same compound?
Its nuclei count is 159%.

What does the source list for `O=S(=O)(Nc1nc2ccccc2nc1NCc1ccco1)c1cccs1`?
nuclei count: 120%; inhibition: -73.9% (inactive)

Which results are given for `COc1ccc(S(=O)(=O)Nc2cc(C)on2)cc1OC`?
nuclei count: 136%; inhibition: -171% (inactive)

What does the source list for `O=C(CSc1nccn1Cc1ccccc1)Nc1nccs1`?
inhibition: -16.7% (inactive); nuclei count: 118%

For `Nc1cc(=O)[nH]c(SCC(=O)Nc2ccc(Br)cc2)n1`, which inhibition is on record?
The inhibition was 18.9% (inactive).

What about the nuclei count of the same compound?
The nuclei count was 128%.

Which results are given for `CCN(CCCNC(=O)CC1Oc2ccc(C)cc2NC1=O)Cc1ccccc1` (stereo not given)?
nuclei count: 128%; inhibition: -42.9% (inactive)

Which results are given for `O=C(OCCN(CCOC(=O)c1ccncc1)S(=O)(=O)c1cccs1)c1ccncc1`?
nuclei count: 123%; inhibition: -180% (inactive)

Which inhibition does the source give for `CCc1c(C)c2ccc(OCC(=O)OC)cc2oc1=O` here?
The inhibition was 32.2% (inactive).

What about the nuclei count of the same compound?
Its nuclei count is 97.7%.

With `COc1ccccc1-n1c(C)nnc1SCC(=O)Nc1cccc(C(C)=O)c1` as the compound, how does the inhibition read?
The inhibition was 52.4% (inactive).

What about the nuclei count of the same compound?
The nuclei count was 95.1%.

What does the source list for `O=C(CCNS(=O)(=O)c1ccc(Cl)cc1)NCc1ccccn1`?
nuclei count: 101%; inhibition: 0.3% (inactive)

Which inhibition does the source give for `O=C1CC(Cc2ccccc2)C(=O)N1CCCn1ccnc1` (stereo not given) here?
The inhibition was 36.4% (inactive).

What about the nuclei count of the same compound?
Its nuclei count is 102%.

Which nuclei count does the source give for `CSc1ccccc1NC(=O)c1cnc2n(c1=O)CCS2` here?
Its nuclei count is 112%.

What about the inhibition of the same compound?
The inhibition was -2.6% (inactive).

Which inhibition does the source give for `COc1ccc(C(=O)NCc2ccccc2OC)cc1` here?
The inhibition was -25.9% (inactive).

And the nuclei count?
The nuclei count was 111%.

What does the source list for `O=C(CSc1nnc(-c2ccc(Br)o2)n1Cc1ccccc1)c1ccccc1F`?
nuclei count: 96.4%; inhibition: -35.1% (inactive)

For `Cc1ccc(/C=c2\s/c(=C(/C#N)C(=O)N3CCCC3)n(Cc3ccco3)c2=O)s1`, which inhibition is on record?
Its inhibition is -28.1% (inactive).

And the nuclei count?
The nuclei count was 136%.

What does the source list for `O=C(NCc1ccccn1)c1cc(-n2cnnc2)ccc1Cl`?
nuclei count: 110%; inhibition: -3.1% (inactive)

Which results are given for `O=C(c1ccc2c(c1)OCO2)N1CCCN(C(=O)c2ccc3c(c2)OCO3)CC1`?
nuclei count: 106%; inhibition: -123% (inactive)

What does the source list for `Cc1ccc(NC(=O)CCC(=O)O)cc1F`?
inhibition: -10.9% (inactive); nuclei count: 115%

Which inhibition does the source give for `COc1cc2c(N3CCOCC3)cc(O)c(CC(=O)Nc3ccccc3)c2cc1OC` here?
Its inhibition is -63.7% (inactive).

And the nuclei count?
The nuclei count was 101%.

Which results are given for `O=C(NCc1cccnc1)C1CCCN(S(=O)(=O)c2ccc(Cl)cc2)C1` (stereo not given)?
nuclei count: 104%; inhibition: -19.2% (inactive)

For `CCn1cc(C(=O)N2CCOCC2)c(=O)c2cc(S(=O)(=O)N(C)C3CCCCC3)ccc21`, which nuclei count is on record?
The nuclei count was 87.7%.

What about the inhibition of the same compound?
Its inhibition is -29.5% (inactive).

For `CC(C)N(C(=O)CSc1nnc(NC(=O)C2CCC2)s1)C(C)C`, which inhibition is on record?
Its inhibition is -108% (inactive).

And the nuclei count?
Its nuclei count is 110%.

Which inhibition does the source give for `Cc1ccc(CCSCC(=O)O)cn1` here?
The inhibition was 10.4% (inactive).

And the nuclei count?
The nuclei count was 83.6%.

Which inhibition does the source give for `COc1cc(OC)cc(C(=O)N2c3ccc(F)cc3CCC2C)c1` (stereo not given) here?
Its inhibition is -85.9% (inactive).

What about the nuclei count of the same compound?
Its nuclei count is 103%.

Which nuclei count does the source give for `O=C(CN1C(=O)c2ccccc2S1(=O)=O)NCc1ccccc1Cl` here?
The nuclei count was 108%.

And the inhibition?
The inhibition was -45.6% (inactive).

With `CC(C)[C@H](NC(=O)OC(C)(C)C)c1nnc(SCC(=O)Nc2ccc(Br)cc2)o1` as the compound, how does the nuclei count read?
The nuclei count was 130%.

What about the inhibition of the same compound?
Its inhibition is -13.2% (inactive).

Which nuclei count does the source give for `O=C(NCc1cccs1)C1CC(=O)N(C2CCCC2)C1` (stereo not given) here?
The nuclei count was 172%.

And the inhibition?
The inhibition was -121% (inactive).

Which inhibition does the source give for `O=C(Nc1ccc2snnc2c1)N1CCN(c2ccccc2)CC1` here?
Its inhibition is 0.3% (inactive).

And the nuclei count?
Its nuclei count is 117%.

Target: Voltage-gated potassium channel subunit beta-2 (Rattus norvegicus) (UniProt P62483)
Experiment: inhibitors of rat Kvbeta2 reductase activity – biochemical, NADPH fluorescence, primary screen (AID 622;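 active = fluorescence slope higher than the sample average by over 3 SD, cut at about -0.22 in these data, passing the limit was not always enough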;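 note: slope of raw intensity against log time taken from 70 to 1610 s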)
Details: recombinant KvBeta, 4-cyanobenzaldehyde reduction, at 10 µM, stronger effect = higher value

Sequence of Voltage-gated potassium channel subunit beta-2 (Rattus norvegicus) (P62483 whole entry, looked up): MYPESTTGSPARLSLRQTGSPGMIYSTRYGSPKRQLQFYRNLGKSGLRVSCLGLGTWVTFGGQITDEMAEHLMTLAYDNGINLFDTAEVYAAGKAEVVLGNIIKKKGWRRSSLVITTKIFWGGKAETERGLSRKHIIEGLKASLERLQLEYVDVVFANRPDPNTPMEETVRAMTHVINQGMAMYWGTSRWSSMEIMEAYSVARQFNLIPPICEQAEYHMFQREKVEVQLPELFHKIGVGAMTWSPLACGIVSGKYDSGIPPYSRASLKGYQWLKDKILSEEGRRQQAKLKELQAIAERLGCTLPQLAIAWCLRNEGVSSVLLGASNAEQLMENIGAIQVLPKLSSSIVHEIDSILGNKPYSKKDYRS

For `CCOc1ccc2nc(SCc3ccc(C(=O)OC)o3)[nH]c2c1`, which fluorescence slope is on record?
Its fluorescence slope is -0.546 (inactive).

For `Cc1cc(C)nc(SCC(=O)Nc2ncc3c(n2)CCCC3=O)n1`, which fluorescence slope is on record?
The fluorescence slope was -0.622 (inactive).

With `O=C(Cn1cc2c(n1)CCCC2)NCCc1ccccc1` as the compound, how does the fluorescence slope read?
The fluorescence slope was -0.428 (inactive).

With `COc1ccc(-c2nnc(SCC(=O)Nc3sc4c(c3C#N)CCC4)n2CC2CCCO2)cc1` (stereo not given) as the compound, how does the fluorescence slope read?
Its fluorescence slope is -0.591 (inactive).

Which fluorescence slope does the source give for `O=C1c2ccccc2S(=O)(=O)N1Cc1nnc(-c2ccccc2Br)o1` here?
The fluorescence slope was -0.488 (inactive).

With `O=C(CCc1ccccc1)Nc1ccncc1` as the compound, how does the fluorescence slope read?
Its fluorescence slope is -0.446 (inactive).

Which fluorescence slope does the source give for `CCCc1nnc(NC(=O)CCC(=O)N2CCN(CCOc3ccc(C)cc3)CC2)s1` here?
Its fluorescence slope is -0.379 (inactive).

For `O=C(/C=C1\NC2(CCCC2)Cc2ccccc21)N1CCOCC1`, which fluorescence slope is on record?
The fluorescence slope was -0.534 (inactive).

Which fluorescence slope does the source give for `Cn1cnc(S(=O)(=O)NCc2cccs2)c1` here?
Its fluorescence slope is -0.541 (inactive).

With `CCOC(=O)c1oc2cccc(OC(C)=O)c2c1C` as the compound, how does the fluorescence slope read?
The fluorescence slope was -0.607 (inactive).

For `CCC(C)(C)NC(=O)CN(Cc1ccc2c(c1)OCO2)C(=O)CCC(=O)Nc1ccccn1`, which fluorescence slope is on record?
The fluorescence slope was -0.403 (inactive).

Which fluorescence slope does the source give for `Cc1ccc(C(=O)NC(Cc2c[nH]c3ccccc23)C(=O)O)o1` (stereo not given) here?
Its fluorescence slope is -0.485 (inactive).

For `Nc1cc(CN2C(=O)c3ccccc3C2=O)cc(Cl)c1O`, which fluorescence slope is on record?
The fluorescence slope was -0.401 (inactive).

With `O=S(=O)(Nc1nc2ccccc2nc1NCc1ccco1)c1cccs1` as the compound, how does the fluorescence slope read?
Its fluorescence slope is -0.298 (inactive).

Which fluorescence slope does the source give for `COc1ccc(S(=O)(=O)Nc2cc(C)on2)cc1OC` here?
The fluorescence slope was -0.523 (inactive).

For `O=C(CSc1nccn1Cc1ccccc1)Nc1nccs1`, which fluorescence slope is on record?
The fluorescence slope was -0.512 (inactive).

Which fluorescence slope does the source give for `Nc1cc(=O)[nH]c(SCC(=O)Nc2ccc(Br)cc2)n1` here?
The fluorescence slope was -0.507 (inactive).

For `CCN(CCCNC(=O)CC1Oc2ccc(C)cc2NC1=O)Cc1ccccc1` (stereo not given), which fluorescence slope is on record?
Its fluorescence slope is -0.495 (inactive).

With `O=C(OCCN(CCOC(=O)c1ccncc1)S(=O)(=O)c1cccs1)c1ccncc1` as the compound, how does the fluorescence slope read?
The fluorescence slope was -0.581 (inactive).

With `CCc1c(C)c2ccc(OCC(=O)OC)cc2oc1=O` as the compound, how does the fluorescence slope read?
Its fluorescence slope is -0.165 (inactive).

With `COc1ccccc1-n1c(C)nnc1SCC(=O)Nc1cccc(C(C)=O)c1` as the compound, how does the fluorescence slope read?
The fluorescence slope was -0.355 (inactive).

Which fluorescence slope does the source give for `O=C(CCNS(=O)(=O)c1ccc(Cl)cc1)NCc1ccccn1` here?
Its fluorescence slope is -0.318 (inactive).

With `O=C1CC(Cc2ccccc2)C(=O)N1CCCn1ccnc1` (stereo not given) as the compound, how does the fluorescence slope read?
The fluorescence slope was -0.346 (inactive).

With `CSc1ccccc1NC(=O)c1cnc2n(c1=O)CCS2` as the compound, how does the fluorescence slope read?
Its fluorescence slope is -0.401 (inactive).

Which fluorescence slope does the source give for `COc1ccc(C(=O)NCc2ccccc2OC)cc1` here?
The fluorescence slope was -0.47 (inactive).

For `O=C(CSc1nnc(-c2ccc(Br)o2)n1Cc1ccccc1)c1ccccc1F`, which fluorescence slope is on record?
The fluorescence slope was -0.391 (inactive).

For `Cc1ccc(/C=c2\s/c(=C(/C#N)C(=O)N3CCCC3)n(Cc3ccco3)c2=O)s1`, which fluorescence slope is on record?
Its fluorescence slope is -0.59 (inactive).

With `O=C(NCc1ccccn1)c1cc(-n2cnnc2)ccc1Cl` as the compound, how does the fluorescence slope read?
Its fluorescence slope is -0.502 (inactive).

For `O=C(c1ccc2c(c1)OCO2)N1CCCN(C(=O)c2ccc3c(c2)OCO3)CC1`, which fluorescence slope is on record?
The fluorescence slope was -0.417 (inactive).

For `Cc1ccc(NC(=O)CCC(=O)O)cc1F`, which fluorescence slope is on record?
Its fluorescence slope is -0.508 (inactive).

With `COc1cc2c(N3CCOCC3)cc(O)c(CC(=O)Nc3ccccc3)c2cc1OC` as the compound, how does the fluorescence slope read?
The fluorescence slope was -0.344 (inactive).

With `O=C(NCc1cccnc1)C1CCCN(S(=O)(=O)c2ccc(Cl)cc2)C1` (stereo not given) as the compound, how does the fluorescence slope read?
The fluorescence slope was -0.601 (inactive).

With `CCn1cc(C(=O)N2CCOCC2)c(=O)c2cc(S(=O)(=O)N(C)C3CCCCC3)ccc21` as the compound, how does the fluorescence slope read?
The fluorescence slope was -0.581 (inactive).

Which fluorescence slope does the source give for `CC(C)N(C(=O)CSc1nnc(NC(=O)C2CCC2)s1)C(C)C` here?
The fluorescence slope was -0.466 (inactive).

For `Cc1ccc(CCSCC(=O)O)cn1`, which fluorescence slope is on record?
Its fluorescence slope is -0.428 (inactive).

For `COc1cc(OC)cc(C(=O)N2c3ccc(F)cc3CCC2C)c1` (stereo not given), which fluorescence slope is on record?
The fluorescence slope was -0.524 (inactive).

For `O=C(CN1C(=O)c2ccccc2S1(=O)=O)NCc1ccccc1Cl`, which fluorescence slope is on record?
Its fluorescence slope is -0.599 (inactive).

For `CC(C)[C@H](NC(=O)OC(C)(C)C)c1nnc(SCC(=O)Nc2ccc(Br)cc2)o1`, which fluorescence slope is on record?
The fluorescence slope was -0.457 (inactive).

For `O=C(NCc1cccs1)C1CC(=O)N(C2CCCC2)C1` (stereo not given), which fluorescence slope is on record?
The fluorescence slope was -0.56 (inactive).

With `O=C(Nc1ccc2snnc2c1)N1CCN(c2ccccc2)CC1` as the compound, how does the fluorescence slope read?
The fluorescence slope was -0.425 (inactive).

Reference: PubChem BioAssay
